High-throughput results from PubChem.
Anthrax LF prot: anthrax lethal factor protease inhibition. inhibition, % at 10 µM. actives 0.12% (n = 360,000). multiplex microsphere protease cleavage assay, LF; note: plate controls were buffer without enzyme for full effect and enzyme alone for no effect
Target sequence (P15917 whole entry, looked up): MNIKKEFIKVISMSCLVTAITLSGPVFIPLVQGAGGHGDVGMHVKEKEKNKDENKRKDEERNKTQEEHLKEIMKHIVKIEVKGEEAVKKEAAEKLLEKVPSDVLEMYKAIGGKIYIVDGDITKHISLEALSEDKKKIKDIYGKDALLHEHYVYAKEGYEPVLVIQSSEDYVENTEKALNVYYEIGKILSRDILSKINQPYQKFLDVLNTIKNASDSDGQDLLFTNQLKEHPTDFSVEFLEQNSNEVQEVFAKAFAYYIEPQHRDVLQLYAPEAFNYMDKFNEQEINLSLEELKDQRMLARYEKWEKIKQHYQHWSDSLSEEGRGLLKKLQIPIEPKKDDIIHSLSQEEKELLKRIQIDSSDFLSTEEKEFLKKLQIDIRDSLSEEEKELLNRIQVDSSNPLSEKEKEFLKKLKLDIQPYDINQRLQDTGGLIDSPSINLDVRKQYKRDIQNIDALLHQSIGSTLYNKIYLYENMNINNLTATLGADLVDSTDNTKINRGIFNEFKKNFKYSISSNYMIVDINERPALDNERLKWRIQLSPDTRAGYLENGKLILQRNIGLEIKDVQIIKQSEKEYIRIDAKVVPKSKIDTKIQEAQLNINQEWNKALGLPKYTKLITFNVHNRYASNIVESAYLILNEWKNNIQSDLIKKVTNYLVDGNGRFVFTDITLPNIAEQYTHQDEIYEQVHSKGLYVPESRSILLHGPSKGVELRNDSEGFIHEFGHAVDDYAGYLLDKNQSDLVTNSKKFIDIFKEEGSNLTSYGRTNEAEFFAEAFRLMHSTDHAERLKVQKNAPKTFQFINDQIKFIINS
SARS 3CLpro inh: SARS-CoV 3CLpro protease inhibition; P0C6X7; recombinant SARS-CoV 3CLpro, quenched FRET peptide cleavage; inhibition, % at 6 µM; actives 0.14% (n = 290,000); AID 1706; in the data active = inhibition above about 12%
BoNT-A LC inh2: inhibitors of Botulinum neurotoxin A light chain protease | multiplex microsphere protease substrate cleavage, flow cytometry | inhibition, % at 10 µM | AID 588499 | actives 0.17% (n = 360,000); note: plate controls were buffer without enzyme for full effect and enzyme alone for no effect
Autofluor counter: counter-screen for toxin protease inhibitors: compound fluorescence. compound autofluorescence counterscreen, microsphere flow cytometry; active compounds read high. fluorescence intensity (concentration not given with the values). actives 3.1% (n = 360,000). AID 624483; in the data active = fluorescence intensity above about 16000; inconclusive = no clear call, values can overlap the other calls
BoNT F protease: BoNT F light chain protease inhibition; Multiplex microsphere protease cleavage assay, flow cytometry; inhibition, % at 10 µM; actives 0.22% (n = 360,000); AID 588497; in the data active = inhibition above about 35%, passing the limit was not always enough; inconclusive = no clear call, values can overlap the other calls; note: plate controls were buffer without enzyme for full effect and enzyme alone for no effect
BJeLR viability: BJeLR cell viability loss | actives 0.17% (n = 300,000) | AID 1554 | inhibition, % (no concentration beside the values) | BJeLR (HRASV12) viability, CellTiter-Glo ATP luminescence, 48 h; in the data active = inhibition above about 50%; inconclusive = no clear call, values can overlap the other calls
Numbers without * were called inactive; ? = inconclusive; . = no result shown. An excerpt weighted towards active compounds, which were near 3.6% of everything screened. Cut-off read from the data, not from the text of the source, unless noted: active = inhibition above about 30%; inconclusive = no clear call, values can overlap the other calls; inactive = below that.

SMILES	Anthrax LF prot	SARS 3CLpro inh	BoNT-A LC inh2	Autofluor counter	BoNT F protease	BJeLR viability
Cc1ccc(-n2ncc(-c3n[nH]c(=S)o3)c2N)cc1C	-3	.	0	3832	0	.
CC1CCCN(C(=O)C2c3ccccc3C(=O)N3CCc4ccccc4C23)C1 (stereo unspecified)	0	-2	-2	23724*	-5	6
Cc1cc2c(s1)NC(=O)CN=C2c1cccs1	-1	3	?	19677*	0	-7
O=C(c1cccc(S(=O)(=O)N2CCOCC2)c1)N1CCN(c2ccc(F)cc2)CC1	-5	-3	4	21227*	5	15
O=C(NCCS(=O)(=O)N1CCN(c2ccccc2)CC1)C1CCCC1	-4	.	1	?	6	1
O=C(Nc1ccc(F)cc1)Nc1ccc(Cl)cn1	-2	0	3	18496*	5	5
COc1ccc(C(=O)N2CCN(S(=O)(=O)c3ccc(Cl)cc3)CC2)cc1OC	4	0	4	21574*	8	10
COc1cc(S(=O)(=O)NCc2cccnc2)ccc1F	-4	-3	1	21999*	0	-1
Cc1ccc(N(CCCCN2C(=O)c3ccccc3C2=O)C(=O)c2cccc([N+](=O)[O-])c2)cc1	-1	2	1	16296*	1	6
COc1ccc(Cn2c(SCc3ccccc3C)nc3cc(OC)c(OC)cc3c2=N)cc1	.	2	.	.	.	7
COCCNC(=S)N1CCN(C/C=C/c2ccccc2)CC1	-4	-1	0	4372	-7	20
Cc1ccccc1CN1C(=O)c2ccccc2C1c1nnnn1C(C)C (stereo unspecified)	-6	.	0	4088	5	.
NC(=O)C1CCN(C(=O)C(=O)c2cn(CC(=O)N3CCCCCC3)c3ccccc23)CC1	39*	5	39*	7217	17	8
S=C(NCc1cccnc1)Nc1ccc(Oc2ccc(Cl)cc2)cc1	.	3	.	.	.	0
C=CCNC(=O)CN(Cc1ccccc1)S(=O)(=O)c1ccccc1	-6	-1	-2	3042	4	-5
CCOC(=O)N(CC)c1ccc(C(O)(C(=O)OCC)C(F)(F)F)cc1 (stereo unspecified)	0	-1	-1	4818	-24	0
CCC[C@H]1COCCS(=O)(=O)N1Cc1ccc(Br)cc1	.	-6	.	.	.	-4
CN1CCN(Cc2ccc(OCc3ccccc3)cc2)CC1	-5	0	-1	11055	-14	-5
CCCc1cc(C(=O)NNC(=S)NCC)c2ccccc2n1	0	-2	0	1976	1	-3
COC(=O)CCSCC(=O)N1N=C(c2ccc(OC)cc2)CC1c1cccc(OC)c1OC (stereo unspecified)	-3	3	1	4181	0	-6
CCc1ccccc1NS(=O)(=O)c1cc2c(cc1C)n(C)c(=O)c(=O)n2C	-3	3	-1	6026	-3	-1
COC(=O)CSc1nnc(CNC(=O)c2ccc(S(=O)(=O)N3CCOCC3)cc2)n1C	2	1	0	2007	1	-4
O=C(CSc1nnc(-c2cccnc2)n1Cc1ccccc1)N1CCOCC1	0	-3	?	24649*	-4	12
Cc1nn(C)c(C)c1NS(=O)(=O)c1ccccc1Cl	-1	.	2	2910	2	.
CC(=O)Nc1ccc(NC(=O)c2cc(C)nn2-c2ccccc2)cc1	0	4	?	22454*	-3	2
SMILES	Anthrax LF prot	SARS 3CLpro inh	BoNT-A LC inh2	Autofluor counter	BoNT F protease	BJeLR viability
NC(=O)C1CCN(CCC(=O)Nc2ccc(Br)cc2)CC1	-3	1	0	23853*	-1	-2
Cn1c(NCc2ccco2)nc2c1c(=O)n(Cc1ccc(Cl)c(Cl)c1)c(=O)n2C	-3	1	-2	4998	-21	-5
Cc1c(C(=O)N2CCN(C)CC2)oc2c1C(=O)CC(C)(C)C2	-6	-5	4	21465*	5	-6
CCC(=NCc1ccc2c(c1)OCO2)c1c(O)n(C)c(=O)n(C)c1=O	0	-1	2	3898	3	1
CCCN(CCC)C(=O)CC(c1ccccc1)c1cc(Br)ccc1O (stereo unspecified)	-1	3	4	22655*	2	.
CC(NC(=O)c1cccc(F)c1)C(c1cccs1)N1CCN(C)CC1 (stereo unspecified)	1	1	-5	23669*	-5	1
CCn1nc(CCC(=O)O)c2ccccc2c1=O	-1	1	3	22340*	3	4
O=C(NCCOc1ccc(F)cc1)C1CCC(=O)N(Cc2ccc(Cl)cc2)C1 (stereo unspecified)	-6	.	0	3471	0	.
O=C(O)C1(NS(=O)(=O)c2ccc(Cl)cc2)CCCCC1	-4	0	?	19428*	2	4
CCN(CC)S(=O)(=O)c1ccc(C(=O)N2CCN(CCN3C(=O)c4cccc5cccc(c45)C3=O)CC2)cc1	.	1	.	.	.	4
O=C(C1CC1)N1CCC(c2nc(-c3ccc(S(=O)(=O)NCC4CCCO4)cc3)no2)CC1 (stereo unspecified)	-12	4	7	19413*	9	27
COc1ccc(N2CCN(C(c3cc4cc(C)ccc4[nH]c3=O)c3nnnn3Cc3ccccc3)CC2)cc1 (stereo unspecified)	-3	-2	0	20480*	-2	-8
Cc1ccc(C(=O)C(OC(=O)CN2C(=O)c3ccccc3C2=O)c2ccccc2)cc1 (stereo unspecified)	2	4	0	10662	-5	-9
COc1ccc(S(=O)(=O)N(C)c2ccc(C(=O)NCCC(C)C)cc2)cc1	0	3	?	19593*	4	-7
CC(C)c1ccccc1NC(=S)NCC1(N(C)C)CCCCC1	-1	-2	1	6103	8	-10
COc1cc2nc(SCc3ccc(F)cc3)n(Cc3cccs3)c(=N)c2cc1OC	-1	2	?	20501*	-3	4
O=C(O)c1[nH]c2ccccc2c1NS(=O)(=O)Cc1ccccc1	-5	5	0	16578*	-3	15
Cc1ccc(S(=O)(=O)N2CCOCC2)cc1C(=O)N1CCN(c2ncccn2)CC1	-5	.	-1	4925	-9	.
O=C(Cc1csc(Nc2nc(=S)[nH]c3ccccc23)n1)NCc1ccc(Cl)cc1	0	11	-1	23044*	-1	-1
COc1cccc(-c2nnc(NC(=O)c3ccc(S(=O)(=O)N4CC(C)OC(C)C4)cc3)o2)c1 (stereo unspecified)	2	-1	0	3138	-7	0
Cc1cc(C)c(C(=O)COC(=O)c2c(C)noc2C)cc1C	-3	.	0	2961	5	.
